According to the supplement of paper PMC6555819:

What was measured:
Test in all cases: PBM binding z-score (relative to random genomic background probes); higher = stronger binding; sequences stand for … in GC…GCGATTGACAGCGTAGAATGAAGG
[1] = tested on: FXR:RXRa (NR concentration 270 nM, RXRa partner concentration 90 nM)
How it was run: (§1)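 Scanned fluorescence from custom Agilent 4×180K protein-binding microarrays was regression-normalized. Binding z-scores use random background probes as reference. Ligand-free nuclear receptor dimers were incubated on the arrays for 1 h and detected with antibodies against each partner (one per run).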

[2] = tested on: LXRa:RXRa (NR concentration 270 nM, RXRa partner concentration 90 nM)
How it was run: as §1

[3] = tested on: LXRa homodimer (NR concentration 270 nM)
How it was run: as §1

[4] = tested on: LXRb:RXRa (NR concentration 270 nM, RXRa partner concentration 90 nM)
How it was run: as §1

[5] = tested on: LXRb homodimer (NR concentration 270 nM)
How it was run: as §1

[6] = tested on: PPARa:RXRa (NR concentration 270 nM, RXRa partner concentration 90 nM)
How it was run: as §1

[7] = tested on: PPARg:RXRa (NR concentration 180 nM, RXRa partner concentration 90 nM)
How it was run: as §1

[8] = tested on: PPARg:RXRa 270nM:90nM, anti-RXR (NR concentration 270 nM, RXRa partner concentration 90 nM)
How it was run: as §1

[9] = tested on: PPARg:RXRa 30nM:10nM, anti-RXR (NR concentration 30 nM, RXRa partner concentration 10 nM)
How it was run: as §1

[10] = tested on: PPARg:RXRa 90nM:30nM, anti-RXR (NR concentration 90 nM, RXRa partner concentration 30 nM)
How it was run: as §1

Sequence	PBM binding z-score [1]	PBM binding z-score [2]	PBM binding z-score [3]	PBM binding z-score [4]	PBM binding z-score [5]	PBM binding z-score [6]	PBM binding z-score [7]	PBM binding z-score [8]	PBM binding z-score [9]	PBM binding z-score [10]
GCGACTGGGGAATCAGCAGGTTACCATAACTTAA	-0.766	-0.57	-0.287	0.0771	-1.25	0.0843	0.0906	-0.19	-0.448	-0.292
ATCGGAAGGTCGTGAGGTGAGTATACAGAAAGGC	2.73	1.85	0.212	1.69	0.0341	3.13	1.68	1.63	0.466	0.932
ACAGACCGGTGAGTGAAGGTAACTCAGCTGGACG	-0.151	-0.178	-0.654	-0.711	-0.849	-0.708	0.147	-0.715	-0.631	-1.01
ATCGAAAGGTCGACGGGGTGAGTATACACCGTTT	4.95	3.54	0.287	3.23	0.368	4.57	3	3.48	0.859	2.28
CAAACTAGGTCACGAAAGGTGAAAGTCGAATGAC	5.43	5.63	0.891	4.24	0.569	6.05	9.57	7.7	6.24	7.8
TCATATAGGTAAGGGTGAAAGTCGAACGATATGA	0.857	0.803	-0.00999	0.694	-0.563	2.47	2.7	3.29	3.87	3.72
ATATGTAGGTTAAGGGTCATTAAGGTTGGTTCGC	5.05	4.87	2.72	4.3	0.865	6.59	11.6	9.59	10.3	10.7
CAAACTAGGTCAGAGAGGTCAAAGTCCGTGCGTA	6.28	6.16	6.8	5.36	1.48	6.07	8.4	7.06	4.96	7.01
TGACTGAGGTTATAAGATCAGGGAACGTTGCAAA	1.3	1.14	-0.497	1.08	-0.238	2.27	0.706	0.976	0.531	0.783
CCAGACAGGGGAAAGGTAACTCAGTCTGGTACGC	-0.0858	-0.233	-0.21	0.0681	-0.648	1.46	2.34	3.79	1.37	3.25
TCTTGTAGATCCGCAGGTTAAGAAAGCTGGCCAA	0.144	0.322	-0.25	0.303	-0.333	0.634	-0.592	1.34	2.55	1.87
TCTTGTCGATCAAGCAGGTTAAGAAAGCCTGAGT	-0.117	0.258	-0.542	0.373	-0.662	0.754	-0.443	1.21	2.65	1.95
